Data taken from PubChem BioAssay (NCATS).
Records with an inconclusive call do not appear. Unmarked numbers belong to inactive results. Activity calls are given as the source filed them. Calls come from the whole dose curve; as a rule, active = well fitted cell-killing curve with a large enough effect; inconclusive = small, poorly fitted or top-dose-only effect, or effect the other way; inactive = no such curve, though single readings can be large or run the other way.

Experiment: Viability qHTS for spleen associated tyrosine kinase inhibitor (SYKi) drug resistant MV4-11 cells (AID 1963824); note: nearly all actives have a fitted effect of over 35% in size
Conditions: SYKi-resistant MV4-11 viability, CellTiter-Glo, 72 h; series mostly up to 45 µM; viability, % of control: at the top concentration
Procedure, shortened: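 CellTiter-Glo luminescence, read 10 min after reagent addition, reports viability after a 72 hr compound exposure. Cells are an MV4-11 line made resistant to SYK inhibition, seeded at 500 per well onto compound-containing plates.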
Potency is the fitted concentration of half-maximal effect.

| SMILES | Potency | viability, % of control |
| --- | --- | --- |
| COc1ccccc1NC(=O)Nc1ccc2ccccc2c1 | 20.6 µM (active) |  |
| CC(C)=C/C=C\[C@H](C)[C@H]1CC[C@]2(C)C[C@@H]3C(C)=CC(=O)C3/C(CO)=C\C[C@@H]12 (stereo not given in full) | 14.3 µM (active) |  |
| CC(F)(F)CN1CCOc2c(nn(-c3ccccc3Cl)c2-c2ccc(Cl)cc2)C1=O | 20.6 µM (active) |  |
| CC1=C[C@@H]2[C@H]3[C@@H]4O[C@@](C)(CC[C@H]4O)[C@H]3CC(=O)[C@]23C(=O)N[C@@H](CC(C)C)[C@@H]3[C@@H]1C | 8.05 µM (active) |  |
| Cc1noc(-c2ccc(-c3ccc(CC(=O)O)cc3)cc2)c1NC(=O)O[C@H](C)c1ccccc1Cl | 20.6 µM (active) |  |
| C=C1C(=O)O[C@@H]2/C=C(/C)CC3C=C(C[C@H](OC(=O)/C(C)=C\C)[C@@H]12)C(=O)O3 (stereo not given in full) | 2.55 µM (active) |  |
| COc1cc2c(cc1OC)N1C(=O)C[C@]34C=CCN5CC[C@@H]2[C@@H](CC3)[C@]514 | 8.05 µM (active) |  |
| OC[C@H]1O[C@@H](Oc2cc(O)cc(-c3cc4ccc(O)cc4o3)c2)[C@H](O)[C@@H](O)[C@@H]1O | 4.47 µM (active) |  |
| CCC(C)/C=C(C)/C=C/C(=O)C1CCC(O)C(C)(O)C1=O (stereo not given) | 13 µM (active) |  |
| Nc1cccc(CNC(=O)c2ccc(Oc3ccc(OCc4cccc(F)c4)cc3)nc2)c1 | 16.4 µM (active) |  |
| C=C1CCCC2(C)CCC(C(C)(C)OC3OC(C)C(O)C(O)C3OC(=O)/C(C)=C\C)CC12 (stereo not given) | 8.93 µM (active) |  |
| CC(/C=C/[C@]1(O)[C@@]2(C)CO[C@@]1(C)C[C@@H](O)C2)=C\C(=O)O[C@@H]1O[C@H](CO)[C@@H](O)[C@H](O)[C@H]1O |  | 90.8% [at 17.3 µM] |
| CCCCNc1ccc(-c2ccc(CN3CCOCC3)cn2)c(NC2CCC(O)CC2)c1 (stereo not given) | 0.0502 µM (active) |  |
| CC1(C)C2CCC(CO[C@@H]3O[C@H](CO[C@@H]4OC[C@](O)(CO)[C@H]4O)[C@@H](O)[C@H](O)[C@H]3O)C1C2 (stereo not given in full) |  | 97.3% [at 17.3 µM] |
| CN1CCC(NC(=O)c2cc(-c3c(O)cc(O)cc3Oc3ccc([N+](=O)[O-])cc3)on2)CC1 | 0.103 µM (active) |  |
| C=C1C[C@@]23CCC4[C@@](C)(CCC[C@@]4(C)C(=O)OC)C2CC[C@@H]1C3 (stereo not given in full) | 6.4 µM (active) |  |
| CC(=O)C1=C(O)C2c3c[nH]c4cccc(c34)CC2C(C)(C)N(C)C1=O (stereo not given) | 23.1 µM (active) |  |
| C=C(C(=O)OC)[C@@H]1CC=C2C=CC(=O)[C@H](C)[C@@]2(C)C1 | 18.4 µM (active) |  |
| C=C1CCC2C(C)(C(=O)O)CC(O)CC2(C)C1CC/C(C)=C/C(=O)O (stereo not given) |  | 97.8% |
| C[C@@H]1O[C@@H](O[C@H]2[C@H](O[C@H]3CO[C@@H](O[C@H]4CC[C@@]5(C)C(CC[C@]6(C)C5CC[C@]57OC[C@@]8(CC[C@](C)(CO)CC85)[C@H](O)C[C@]76C)C4(C)C)[C@H](O[C@@H]4O[C@H](CO)[C@@H](O)[C@H](O)[C@H]4O)[C@H]3O)O[C@H](CO)[C@@H](O)[C@@H]2O)[C@H](O)[C@H](O)[C@H]1O (stereo not given in full) |  | 95% [at 9.25 µM] |

| SMILES | Potency | viability, % of control |
| --- | --- | --- |
| Cc1ccc(F)cc1S(=O)(=O)N[C@@H]1CCN(Cc2ccc(OC(C)C)cc2)C1 | 18.4 µM (active) |  |
| C[C@@H]1O[C@@H](O[C@H]2[C@@H](OC(=O)[C@]34CCC(C)(C)CC3C3=CCC5[C@@]6(C)C[C@H](O)[C@H](O[C@@H]7O[C@H](CO)[C@@H](O)[C@H](O)[C@H]7O[C@@H]7OC[C@@H](O)[C@H](O)[C@H]7O)[C@@](C)(C(=O)O)C6CC[C@@]5(C)[C@]3(C)CC4)OC[C@H](O)[C@@H]2O)[C@H](O)[C@H](O)[C@H]1O[C@@H]1OC[C@@H](O)[C@H](O)[C@H]1O (stereo not given in full) | 1.38 µM (active) |  |
| CC1(C)C=CN2C(=O)C3=CCCN3C(=O)[C@@H]2C[C@@]12Nc1ccccc1C2=O |  | 97% |
| COC1OC(OC)C(O)(CCC2(C)C(C)CCC3(C)C2CC(O)C(O)C32CO2)C1O (stereo not given) |  | 95.5% [at 17.3 µM] |
| CC(O)(CC(=O)O)CC(=O)O[C@@H]1[C@@H](O)[C@H](OCCc2ccccc2)O[C@H](CO)[C@H]1O (stereo not given in full) |  | 96.2% [at 17.3 µM] |
| CC[C@@H]1[C@H]2CCCCN3C(=O)C[C@H]([C@@H]4[C@H]1OC(=O)[C@H]4C)[C@@H]23 |  | 77.3% |
| CC(C)C(=O)OCc1cccc(OC(=O)[C@@H]2N3C(=O)[C@@H](NC(=O)Cc4ccccc4)[C@H]3SC2(C)C)c1 | 7.5 µM (active) |  |
| Cc1noc2c1-c1ccccc1C(c1ccc(Cl)cc1)=N[C@H]2CC(N)=O | 0.332 µM (active) |  |
| CC(=O)OC/C(=C/C(=O)O)CC[C@@H]1C(C)=CC(=O)[C@@H]2C(C)(C)CCC[C@@]12C |  | 70.2% |
| CC(=O)Nc1nc(C)c(-c2nc(N3CCCC(O)C3)no2)s1 (stereo not given) | 16.4 µM (active) |  |
| CC[C@H](C(=O)Nc1ccccc1N1CCCC1)c1ccccc1 | 23.1 µM (active) |  |
| CCn1c(-c2nonc2N)nc2cncc(C(=O)N3CC[C@H](N)C3)c21 | 8.2 µM (active) |  |
| C/C=C(\C)C(=O)O[C@H]1C=CC(=O)O[C@H]1/C=C/[C@@H](O)[C@H](C)O | 3.66 µM (active) |  |
| OCC(O)CCO/N=C1/C(c2c(O)[nH]c3ccccc23)=Nc2ccccc21 (stereo not given) | 0.0517 µM (active) |  |
| CC(=O)O[C@H]1C[C@@]2(C)[C@@H](CC[C@H]3[C@@]4(C)C=CC(=O)[C@@H](C)[C@@H]4[C@H](OC(C)=O)C(=O)[C@@]32C)/C1=C(\CCC=C(C)C)C(=O)O |  | 104% [at 17.3 µM] |
| CC(=O)OC12CC(C)C(O)C1/C=C(/COC1OC(CO)C(O)C(O)C1O)CCC1C(/C=C(\C)C2=O)C1(C)C (stereo not given) |  | 94.3% [at 17.3 µM] |
| CNC(=S)NS(=O)(=O)c1cc(CCNC(=O)c2cc(Cl)ccc2OC)ccc1OC |  | 83.2% |
| COCC1OC(n2cnc3c(=O)[nH]cnc32)C(O)C1O (stereo not given) |  | 103% |
| CC(=O)O[C@H]1C(=O)[C@@]2(C)[C@H]([C@H](OC(=O)c3ccccc3)[C@]3(O)C[C@H](OC(=O)[C@H](O)[C@@H](NC(=O)c4ccccc4)c4ccccc4)C(C)=C1C3(C)C)[C@]1(OC(C)=O)CO[C@@H]1C[C@@H]2O | 0.0044 µM (active) |  |
| CNC(=O)c1ccc(-c2cnc3cnc(C(=O)N(C)c4ccc(Cl)cc4)cn23)cc1 | 18.4 µM (active) |  |
